SMILES strings stand for the structures. Values joined by “and” are separate entries in the source; they are usually repeats but may differ in a detail not shown here. Identical values can stand only once. Records with an inconclusive call do not appear. Active and inactive are the calls of the source. Unless noted, the call rests on the fitted dose curve.

Experiment [1] is described as follows: Confirmatory qHTS to identify inhibitors of SARS-CoV-2 cell entry (AID 1645844). Further: nearly all actives have a fitted effect of over 45% in size. Further: potency means the concentration at half of the fitted maximal effect. In outline: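 HEK293-ACE2 cells (Expi293F stably expressing human ACE2) were pretreated with compounds for 1 hr at 37C, then infected with MLV-based particles carrying Wuhan-Hu-1 spike (C-terminal 19-aa truncation). Luciferase luminescence read after 48 hr; normalized to spike PP (100%) and bald PP (0%).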

Experiment [2] in a line: Primary qHTS to identify inhibitors of SARS-CoV-2 cell entry (AID 1645846). Further: nearly all actives have a fitted effect of over 45% in size. Further: potency means the concentration at half of the fitted maximal effect. The following applies: SARS-CoV-2 pseudovirus cell entry assay, luminescence; activity change, negative = inhibition: at 57.1 µM (top of the series) unless noted. In outline: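 Entry measured by luciferase signal 48 h after adding SARS-CoV-2-S pseudotyped MLV particles to HEK293-ACE2 cells preincubated 1 h with compounds. Normalisation: bald particles and spike particles.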
For orientation: qHTS replaces the single test concentration by a dilution series.

Experiment [3] in a line: VSVG counterscreen qHTS to identify inhibitors of SARS-CoV-2 cell entry (AID 1645847). Further: nearly all actives have a fitted effect of over 65% in size. Further: potency means the concentration at half of the fitted maximal effect. On activity change, negative = inhibition: on the % scale 0 is the no-effect control and ±100 the full control effect. The procedure, abridged:
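Luminescence read after 48 h infection at 37 C with VSV-G-pseudotyped MLV particles, following 1 h compound exposure of Expi293F cells stably expressing human ACE2; scaled between bald particle and VSV-G particle wells.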
(A counterscreen serves to expose hits that act by an unwanted route or on another target.)

Experiment [4] is described as follows: Cytotoxicity counterscreen for inhibitors of SARS-CoV-2 cell entry (AID 1645845). Further: nearly all actives have a fitted effect of over 50% in size. Further: potency means the concentration at half of the fitted maximal effect. The settings on record: outcome: dose series up to 57.1 µM unless noted. In outline: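 Expi293F/hACE2 cells seeded overnight; cpd pin-transferred in DMSO, 1 h preincubation, + media, 48 h 37 C 5% CO2; ATPLite 1step luminescence; normalized to cells and no cells.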
The nature of experiment [5]: Primary qHTS for inhibitors of nuclear receptor binding SET domain protein 2 (NSD2) in an isogenic RCH-ACV NSD2 p.E1099K mutant (9B) (AID 1645876; active means well fitted curve in the direction sought with a large enough effect; an effect the other way counts as inactive or inconclusive; further: on the % scale 0 is the no-effect control and ±100 the full control effect; nearly all actives have a fitted effect of over 70% in size).
Experiment [6] is described as follows: Primary qHTS for inhibitors of nuclear receptor binding SET domain protein 2 (NSD2) in an RCH-ACV wild type WT cells (2C) (AID 1645877; active means well fitted curve in the direction sought with a large enough effect; an effect the other way counts as inactive or inconclusive; further: on the % scale 0 is the no-effect control and ±100 the full control effect; nearly all actives have a fitted effect of over 70% in size).
Experiment [7] addresses Glutathione peroxidase 1 (Homo sapiens) (UniProt P07203). The experiment in a line: Primary qHTS Assay for Inhibitors of Recombinant Selenoprotein Glutathione Peroxidase 1 (GPX1) (AID 1845191; active means well fitted curve in the direction sought with a large enough effect; an effect the other way counts as inactive or inconclusive; further: nearly all actives have a fitted effect of over 65% in size). In outline: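 Recombinant GPX1 (10 nM final) was preincubated with compound for 30 min at room temperature, then reacted with 1 mM GSH, 0.5 mM CHP, 0.5 mM NADPH and 100 nM glutathione reductase; NADPH fluorescence (340/450 nm) was read at 0 and 15 min.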

A short description of experiment [8]: qHTS drug screen for cell cycle checkpoint inhibitors in PARPi-resistant BRCA-mutant ovarian cancer cell lines. (AID 1963452). The following applies: PEO1/OlaR viability, CellTiter-Glo luminescence, 96 h, stronger effect = lower value. In outline: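 PEO1, PEO4 and PEO1/OlaR ovarian cancer cells, 600 per well, exposed 96 h at 37C to a dilution series. Viability read by CellTiter-Glo luminescence, normalized to DMSO and empty wells; activity summarized as Z-AUC.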

Glutathione peroxidase 1 (Homo sapiens), sequence (P07203 whole entry, looked up): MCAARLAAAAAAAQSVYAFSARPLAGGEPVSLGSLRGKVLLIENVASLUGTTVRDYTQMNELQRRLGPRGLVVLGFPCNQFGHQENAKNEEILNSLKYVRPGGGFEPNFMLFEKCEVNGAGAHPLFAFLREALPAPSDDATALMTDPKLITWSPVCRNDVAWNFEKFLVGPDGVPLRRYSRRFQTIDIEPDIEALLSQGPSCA

Turning to `NC(=O)c1ccccc1Nc1ccnc(Nc2cccc(O)c2)n1`, the values for the Potency in experiment [1], in experiment [2] and in experiment [3] were 9610 nM (active), 8910 nM (active) and 7640 nM (active), respectively.
Regarding `C=CC(=O)N1CCC(Oc2cc3c(Nc4ccc(Cl)c(Cl)c4F)ncnc3cc2OC)CC1`, the Potency was 1360 nM (active) in experiment [1] and 961 nM (active) in experiment [3]. Moreover, in experiment [4], the Potency entry is “inactive”.
Turning to `CC/C(=C(/c1ccc(O)cc1)c1ccc(OCCNC)cc1)c1ccccc1`, the figures for the Potency in experiment [1] and in experiment [3] were 17100 nM (active) and 24100 nM (active), respectively. Further, in experiment [4], the Potency entry is “inactive”. Besides, the activity change, negative = inhibition in experiment [2] is -36.5%.
In the case of `C[C@H]1COCCN1c1cc(C2(S(=O)(=O)C3CC3)CC2)nc(-c2ccc(NC(=S)NCCO)cc2)n1`, the figures for the Potency in experiment [1] and in experiment [3] were 764 nM (active) and 304 nM (active), respectively. Further, the Potency result in experiment [4] was “inactive”. In experiment [2], the activity change, negative = inhibition was -79.3%.
Consider `COc1cc(OC)c(/C=C/S(=O)(=O)Cc2ccc(OC)c(OP(=O)(O)O)c2)c(OC)c1`, for which the figures for the Potency in experiment [1] and in experiment [3] were 17.5 nM (active) and 39.3 nM (active), respectively. In experiment [2], the activity change, negative = inhibition is -77.7%.
For `CC(C)c1cc(CNc2nc(Nc3cc(C4CC4)[nH]n3)cc(N3CCN(C)CC3)n2)on1`, the Potency in experiment [1] is 215 nM (active); in experiment [4], 12600 nM (active); in experiment [2], 2510 nM (active); in experiment [3], 541 nM (active).
As for `Cc1c(-c2ccc(-c3ccccc3F)cc2)nc2ccc(F)cc2c1C(=O)O`, the Potency is 108 nM (active) in experiment [1] and 136 nM (active) in experiment [3]. For the same compound, the Potency result in experiment [4] is “inactive”. Moreover, the activity change, negative = inhibition in experiment [2] was -89.2%.
Take `COc1cccc2c1C(=O)c1c(O)c3c(c(O)c1C2=O)C[C@@](O)(/C(CO)=N/NC(=O)CCCCCN1C(=O)C=CC1=O)C[C@@H]3O[C@H]1C[C@H](N)[C@H](O)[C@H](C)O1`: the results for the Potency in experiment [1], in experiment [2] and in experiment [3] were 429 nM (active), 1000 nM (active) and 341 nM (active), respectively.
Regarding `C[C@@]1(c2ncncc2F)NC(=O)c2cc(-c3cn[nH]c3)ccc21`, the Potency in experiment [1] was 3040 nM (active); in experiment [3], 4820 nM (active). In addition, the Potency result in experiment [4] is “inactive”.
`NC(=O)/C(=C/n1cnc(-c2cc(C(F)(F)F)cc(C(F)(F)F)c2)n1)c1cncnc1`: the Potency in experiment [1] is 607 nM (active); in experiment [2] it was 1260 nM (active); in experiment [3], 108 nM (active). In addition, the Potency entry in experiment [4] was “inactive”.
In the case of `CC(=O)N1CCN(CCOc2ccc(C3CCN(C4=Nn5c(nnc5C(F)(F)F)CC4)CC3)cc2)CC1`, the Potency in experiment [1] and in experiment [3] was 19200 nM (active) in each case. Further, in experiment [4], the Potency entry was “inactive”. Further, in experiment [2], the activity change, negative = inhibition is -91.8%.
Turning to `O=C(O)c1ccc(-c2c[nH]c3ncc(-c4ccccc4)cc23)cc1C1CCCC1`, the Potency was 1360 nM (active) in experiment [1], 2820 nM (active) in experiment [2] and 541 nM (active) in experiment [3].
For the compound `CCc1cnn2c(NCc3ccc[n+]([O-])c3)cc(N3CCCC[C@H]3CCO)nc12`, the values for the Potency in experiment [1] and in experiment [3] were 54.1 nM (active) and 34.1 nM (active), respectively. In experiment [4], the Potency entry was “inactive”. In addition, in experiment [2], the activity change, negative = inhibition is -54%.
Regarding `c1cc(Nc2cc(C3CC3)[nH]n2)nc(Nc2ccc3nc[nH]c3c2)n1`, the Potency is 192 nM (active) in experiment [1] and 242 nM (active) in experiment [3]. In addition, the activity change, negative = inhibition in experiment [2] was -94.9%.
Turning to `Cc1[nH]c2ccc(F)cc2c1-c1nc2c3cccnc3c3ncccc3c2[nH]1`, the Potency in experiment [1] was 555 nM (active); in experiment [3], 1750 nM (active). In addition, the Potency entry in experiment [4] is “inactive”. In addition, the activity change, negative = inhibition in experiment [2] was -96.1% [at 114 µM].
With `O=c1[nH]c([C@@H]2CCCN2)nc2c1oc1ccc(Cl)cc12`, the Potency in experiment [1] is 5410 nM (active); in experiment [3] it was 7640 nM (active). Further, in experiment [4], the Potency entry was “inactive”.
On to `O=C(CCCCCCC(=O)N/N=C/c1ccc(N(c2ccccc2)c2ccccc2)cc1)NO`, for which the Potency in experiment [1] is 8790 nM (active); in experiment [2], 3160 nM (active); in experiment [3], 7840 nM (active).
As to `CN1CCC(c2c(O)cc(O)c3c(=O)cc(-c4ccccc4Cl)oc23)C1CO` (configuration not stated), the Potency was 3040 nM (active) in experiment [1], 2820 nM (active) in experiment [2] and 2410 nM (active) in experiment [3]. Also, the Potency entry in experiment [4] was “inactive”.
With `CS(=O)(=O)N1CCC(NC(=O)c2[nH]ncc2NC(=O)c2c(Cl)cccc2Cl)CC1`, the values for the Potency in experiment [1] and in experiment [3] were 34.1 nM (active) and 96.1 nM (active), respectively. For the same compound, the activity change, negative = inhibition in experiment [2] is -94.8%.
For the compound `Nc1ccn([C@@H]2C(F)=C(CO)[C@@H](O)[C@H]2O)c(=O)n1`, the Potency was 1520 nM (active) in experiment [1] and 3040 nM (active) in experiment [3]. Moreover, the Potency entry in experiment [4] was “inactive”. Moreover, the activity change, negative = inhibition in experiment [2] was -76.2%.
Regarding `CCNCCS(=O)(=O)NC[C@@]1(c2ccccc2)SC(NC(=O)C(C)(C)C)=NN1C(=O)C(C)(C)C`, the Potency in experiment [1] was 60.7 nM (active); in experiment [3], 54.1 nM (active). For the same compound, the Potency entry in experiment [4] was “inactive”. In experiment [2], the activity change, negative = inhibition is -77.9%.
With `COc1ccc(-c2ccc3c(N4CCOC[C@@H]4C)nc(N4CCOC[C@@H]4C)nc3n2)cc1CO`, the results for the Potency in experiment [1], in experiment [2] and in experiment [3] were 681 nM (active), 1000 nM (active) and 429 nM (active), respectively.
`Cc1c[nH]c2ncnc(N3CCC(CN)(C(=O)Nc4cccc(OC(=O)N(C)C)c4)CC3)c12`: the Potency entry in experiment [1] and in experiment [3] was “inactive” each time. Further, the activity change, negative = inhibition in experiment [2] is -8.16% and -70.1%.
As for `C=CC(=O)N[C@H]1CN(c2nc(Nc3cn(C)nc3OC)c3ncn(C)c3n2)C[C@@H]1F`, the Potency entry in experiment [1], in experiment [4] and in experiment [3] was “inactive” throughout.
As for `CN1C(=O)[C@@H](NC(=O)c2cc(Cc3ccccc3)on2)COc2ccccc21`, the Potency entry in experiment [1], in experiment [4] and in experiment [3] was “inactive” in each case.
With `COc1ccc2[nH]c3c(c2c1)CCN[C@]31CS[C@@H]2c3c(OC(C)=O)c(C)c4c(c3[C@H](COC1=O)N1[C@@H]2[C@H]2c3c(cc(C)c(OC)c3O)C[C@@H]([C@@H]1O)N2C)OCO4`, the values for the Potency in experiment [1], in experiment [2] and in experiment [3] were 4.4 nM (active), 631 nM (active) and 3.5 nM (active), respectively.
Take `CC(C)n1c(=O)cc(N[C@@H](C)c2ccccc2)[nH]c1=O`: the Potency entry in experiment [1], in experiment [4] and in experiment [3] was “inactive” throughout. Besides, in experiment [2], the activity change, negative = inhibition is -96.7%.
Consider `C[C@H]1[C@H](O)[C@@H](C)/C=C/C=C/CC/C=C/C=C/C=C/C=C/[C@H](O[C@@H]2O[C@H](C)[C@@H](O)[C@H](N)[C@@H]2O)C[C@@H]2O[C@](O)(C[C@@H](O)[C@H](O)CC[C@@H](O)C[C@@H](O)C[C@@H](O)CC(=O)O[C@H]1C)C[C@H](O)[C@H]2C(=O)O`, for which the Potency in experiment [1] was 9610 nM (active). Besides, the Potency result in experiment [4], in experiment [5], in experiment [6] and in experiment [7] was “inactive” throughout. In addition, the activity change, negative = inhibition in experiment [2] is -39.7%. The Z-AUC in experiment [8] was 1.03 (inactive); in experiment [8] (measured here: PEO1 parental Z-AUC), 0.678; in experiment [8] (measured here: PEO4 Z-AUC) it was 1.2.

The values above are taken from PubChem BioAssay (NCATS).
